# In the library only some 5.8% were active in any assay of this set; here they are far more common.
# TRPV1 potentiator – HTS Assay for Compounds that Act as Potentiators of the Vanilloid Receptor 1; Transient receptor potential cation channel subfamily V member 1 (Homo sapiens), Q8NER1; TRPV1-expressing cells, Fluo-8 calcium influx, capsaicin EC20 potentiation; potentiation, % at 8.33 µM; hit rate 0.02% among 320,000; AID 540277, 2011; in the data active means potentiation above about 80%; inconclusive means between about 30% and that limit; further: 0% is about no effect
#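 Fluo-8 calcium influx in TRPV1-expressing cells, kinetic read (ex 480/em 520 nm). Compound added and read 3 min for agonist activity, followed by capsaicin at EC20 final and 2 min further read for enhancement.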
# TRPV1 agonist – HTS Assay for Compounds that Act as Agonists of the Vanilloid Receptor 1 | Transient receptor potential cation channel subfamily V member 1 (Homo sapiens), Q8NER1 | TRPV1-expressing cells, Fluo-8 calcium influx, agonist mode | activation, % at 8.33 µM | hit rate 0.19% among 320,000; in the data active means activation above about 80%; inconclusive means between about 30% and that limit; further: 0% is about no effect
#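 Cells expressing TRPV1 were dye-loaded with Fluo-8 and read kinetically: 10 s baseline, 3 min after compound (agonist portion), then 2 min after EC20 capsaicin (allosteric enhancer portion). Calcium-bound dye fluorescence at 480/520 nm.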
# RORgamma inh – qHTS for inhibitors of ROR gamma transcriptional activity. Nuclear receptor ROR-gamma (Mus musculus), P51450. Drosophila S2 Gal4-RORgamma UAS-luciferase reporter, 20 h. AID 2551, 2010. hit rate 5.4% among 310,000. Potency, µM (highest dose often 53.6 µM), for inactives: at the top dose activity change, negative = inhibition, most hits filed as inhibitors; further: potency means the concentration at half of the fitted maximal effect; on the % scale 0 is the no-effect control and ±100 the full control effect; nearly all actives have a fitted effect of over 60% in size
#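 ROR gamma transcriptional activity was tracked as Gal4-UAS luciferase output in stably transfected Drosophila Schneider cells, with compound added 1 hr before 700 uM copper sulfate induction and a 20 hr ambient-temperature incubation.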
# VP16 counter – VP16 counterscreen qHTS for inhibitors of ROR gamma transcriptional activity; Drosophila S2 Gal4-VP16 UAS-luciferase, luminescence, 20 h; Potency, µM (doses to about 53.6 µM), inactives show top-dose activity, negative = inhibition, usual class: inhibitors; hit rate 3.5% among 310,000; AID 2546, 2010;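 further: Gal4-VP16 expression switched on by copper sulfate through the metallothionein promoter; potency means the concentration at half of the fitted maximal effect; on the % scale 0 is the no-effect control and ±100 the full control effect; nearly all actives have a fitted effect of over 50% in size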
# uPA surface inh – qHTS for Inhibitors of Cell Surface uPA Generation | Potency, µM (highest dose often 38.3 µM), without a hit: top-dose activity change, negative = inhibition, most hits filed as inhibitors | hit rate 0.31% among 330,000 | cell surface uPA generation assay, qHTS; active means well fitted inhibition curve with a large enough effect; inconclusive means small, poorly fitted or top-dose-only effect; inactive means no such curve, though single readings can be large or run the other way; tested in mouse RAW 264.7 cells; further: potency means the concentration at half of the fitted maximal effect; on the % scale 0 is the no-effect control and ±100 the full control effect; nearly all actives have a fitted effect of over 55% in size
# * hit, by the source's call; ? = inconclusive; . = no result given; ! = not confirmed by another sample. Unless noted, the call rests on the fitted dose curve; in most records, active means well fitted curve in the direction sought with a large enough effect; inconclusive means small, poorly fitted or top-dose-only effect, or another doubt; inactive means no such curve, though single readings can be large; an effect the other way counts as inactive or inconclusive.
SMILES,TRPV1 potentiator,TRPV1 agonist,RORgamma inh,VP16 counter,uPA surface inh
COc1ccc(-c2oc3cc(OC)c(O)c(OC)c3c(=O)c2OC)cc1O,8,-2,?,-5%,?
Cc1ccc(C(C)C)c(OCCn2c(=O)oc3ccccc32)c1,10,0,10µM*,?,9%
CN1CCN(Cc2nc3ccccc3n2C)CC1,4,-1,-12%,-6%,4%
Cc1nc2ccccc2c(=O)n1-c1cc([N+](=O)[O-])cc([N+](=O)[O-])c1,4,-1,1.1µM*,-24%,-9%
Cn1nc([N+](=O)[O-])nc1Sc1cccc2cccnc12,-8,-1,11µM*,18µM*,?
CNC(=O)Oc1cccc(-c2cn3cc(OC(=O)NC)ccc3n2)c1,4,3,?,?,-7%
Cc1cc(C)cc(N2C(=O)NC(=O)/C(=C\C=C\c3ccco3)C2=O)c1,1,17,3.2µM*,10µM*,-13%
CN1CCc2c(C#N)c(Cl)nc(Cl)c2C1,2,0,-41%,-3%,11µM*
CCOc1cc2[nH]c(=S)n(CCCC(=O)N3CCC4(CC3)OCCO4)c(=O)c2cc1OCC,-5,1,?,20µM*,.
c1nc[nH]n1,.,.,13%,-5%,.
O=C(CCN1CCCCC1)Nc1ccc(Br)cc1C(=O)c1ccccc1,4,2,8%,-1%,0%
CCOC(=O)N1C(C)CN(/[N+]([O-])=N/Oc2ccc([N+](=O)[O-])cc2[N+](=O)[O-])CC1C (centres undefined),.,.,11µM*,?,.
O=C1NC(=O)N(c2ccccc2)C(=O)/C1=C\C=C\c1ccccc1,21,-3,?,10µM*,-1%
Cc1cccc(C)c1N,.,.,19%,-2%,.
O=C(O)CBr,.,.,-1%,6%,.
Cc1cc(N2C(=O)CC(N3CCC(n4c(=O)[nH]c5ccccc54)CC3)C2=O)no1 (centres undefined),6,-4,3.2µM*,-2%,3%
COC(=O)[C@H]1C[C@@H]1[C@H](NP(=O)(c1ccccc1)c1ccccc1)c1ccccc1,-40,?,23%,0%,9%
CCCN(CCC)c1c([N+](=O)[O-])cc(S(N)(=O)=O)cc1[N+](=O)[O-],.,.,-42%,?,.
O=C1OC(c2cc(I)c(O)c(I)c2)(c2cc(I)c(O)c(I)c2)c2ccccc21,.,.,-17%,?,.
CSc1nnc([C@@H](N)Cc2ccccc2)o1,8,0,-2%,0%,.
CC(C)[N+](=O)[O-],.,.,2%,1%,.
COc1c(C(C)(C)C)cc([N+](=O)[O-])c(C)c1[N+](=O)[O-],.,.,7%,9%,.
CC(C)c1ccc(N2C(=O)NC(=O)/C(=C/C=C/c3ccco3)C2=O)cc1,11,1,-99%,13µM*,-12%
S=C1CN=C(c2ccccc2Cl)c2cc(Cl)ccc2N1,14,-1,7.9µM*,7.1µM*,-2%
S=C=Nc1ccccn1,1,0,5µM*,?,-20%
ClCc1ccccc1,.,.,7%,4%,.
Cc1ccc(-c2nc3ccccc3c(=O)n2-c2nccs2)cc1,-22,28,5.6µM*,11µM*,1%
COC1=CC23CCCN2CCc2cc4c(cc2C3C1O)OCO4 (centres undefined),.,.,-12%,-3%,.
CCc1ccc(N2C(=O)NC(=O)/C(=C\C=C\c3ccco3)C2=O)cc1,-9,21,22%,-5%,8.9µM*

# Screens: PubChem, National Center for Advancing Translational Sciences (NCATS)
